The campaign covered roughly 320,000 compounds. About 1,100 (0.34%) were called active. Only a selection was taken, and actives are over-represented in it overall. Unmarked numbers belong to inactive results.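 The calls were made as follows: active = GFP response vs DMSO above a set limit, about the screen mean plus 3 SD (cut at about 150% in these data); inconclusive = under 70 cell events counted for the yeast strain; inactive = the rest.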

This note sets out measurements from PubChem BioAssay AID2023 (NMMLSC, 2009).

The nature of this experiment: TOR pathway LAP4-GFP level changes – S. cerevisiae, multiplex flow cytometry, MLPCN library, primary screen (AID 2023). The note with it: 3 h, at 10 µM, active compounds read high, median GFP as percent of DMSO wells. Background: In flow cytometry, cells or beads pass a laser one at a time.
With `Cc1cccc(NC(=S)N2CCCC(c3nc4ccccc4[nH]3)C2)c1` (stereo not given), the GFP response vs DMSO was 93.9%.
For `CCOC(=O)Cn1c(=O)oc2cc(S(=O)(=O)N(C)Cc3ccco3)ccc21` the value was 107%.
The value for `CN(c1ccccc1)c1ccc(/C=c2\s/c(=C(/C#N)C(=O)C(C)(C)C)n(Cc3ccco3)c2=O)cc1` was 377% (active); that for `CN(c1ccccc1)S(=O)(=O)c1cc(C(=O)N2CCN(c3ncccn3)CC2)ccc1Cl` was 91.2%.
In the case of `COc1ccc(NC(=O)/C(Cl)=C(/Cl)S(=O)Cc2ccc(C)cc2)cn1` (stereo not given), the GFP response vs DMSO is 201% (active).
For `Cc1cccc([C@@H]2[C@@H]3C(=O)N(Cc4ccccc4)C(=O)[C@@H]3[C@]3(C)C(=O)N(c4ccc(Br)cc4)C(=O)N23)c1` the value was 98.8%; for `COc1ccc(Cn2c(-c3ccc(Cl)cc3)c[n+]3ccccc23)cc1`, 101%; for `CCC(C)n1[nH]c(=O)cc1N` (stereo not given), 92.7%.
For `CC[C@@H](C)[C@@H]1CN([C@@H](C)CN2CCC[C@H]2CN2C(N)=NC[C@H]2C(C)C)C(=N)N1CCc1ccc(Cl)c(Cl)c1` the value was 102%.
For `Cc1cccc(N)c1SC1CCCCC1O` (stereo not given) the value was 92.2%; for `Oc1c(Cl)cc(Cl)c(Cl)c1Cc1c(O)c(Cl)cc(Cl)c1Cl`, 174% (active).
In the case of `Cc1noc(C)c1S(=O)(=O)N(C)Cc1ccccc1`, the GFP response vs DMSO is 91.9%.
For `CC(C)=NN1C(=O)c2ccccc2NC1(C)C` the value was 103%.
For `CN(C)S(=O)(=O)c1cc(C(=O)Nc2ccn(C)n2)c(Cl)cc1Cl` the value was 6410% [may fluoresce green] (active); for `CCN1/C(=C\c2ccc3ccccc3[n+]2CC)Sc2cc(C)ccc21`, 501% [may fluoresce green] (active).
For the compound `CCN(c1ccccc1)S(=O)(=O)c1cc2c(cc1C)n(C)c(=O)c(=O)n2C`, the GFP response vs DMSO was 99.4%.
For `CCOc1ccc(S(=O)(=O)Nc2ccc(OC)nc2)cc1` the value was 98.1%; for `Clc1cccc(CN2COc3c(cc(Cl)c4cccnc34)C2)c1`, 182% (active).
The value for `CCCCC(=O)Nc1ccc2c(c1)C(=O)NC2=O` was 107%; that for `O=C(Nc1cccnc1Cl)c1cc(-c2cccc(Cl)c2)on1` was 98.9%.
Consider `Cc1ccc(C(=O)CSc2ccccc2C(=O)O)cc1`, for which the GFP response vs DMSO is 104%.
As to `CCCCCCSc1ccc([C@@H]2[C@@H]3C(=O)N(CC)C(=O)[C@@H]3[C@]3(C(=O)OC)CCCCN23)cc1OC`, the GFP response vs DMSO was 90.1%.
For the compound `CCOC(=O)N1CCN(S(=O)(=O)c2ccc(Br)cc2)CC1`, the GFP response vs DMSO was 108%.
For `Oc1cccc(/C=N/Nc2ccc(Cl)nn2)c1O` the value was 89.6%.
For `O=C(COC(=O)c1ccccc1Br)Nc1nnc(-c2ccccc2)o1` the value was 115%.
